# Among all 3,200 compounds or so, about 75 (2%) showed an effect of 50% or more. The sample holds strong results, similar compounds and a random draw of the others, so the mix is not that of the screen.
# System: T1, S. aureus MSSA476
# T1 construct: MSSA476
# Set-up: species or system S. aureus MSSA476 (TSB) or V. cholerae SAD30 (LB); 384-well bacterial growth screen at 25 uM, OD600 relative to DMSO control
# Details: relative growth, OD600, TSB; 25 µM; inhibitor
row,Compound,% of control remaining [%]
1,"Cn1cccc1C(=O)CCl [10-B04, 2-chloro-1-(1-methyl-1H-pyrrol-2-yl)ethan-1-one]",122.188
2,"O=C(CCl)N[C@H](CO)Cc1ccccc1 [6-G20, 2-chloro-N-[(2S)-1-hydroxy-3-phenylpropan-2-yl]acetamide]",109.61
3,"N#CC(=Cc1ccc2c(c1)OCO2)C(=O)NCc1ccccc1 [8-A09, 3-(1,3-dioxaindan-5-yl)-N-benzyl-2-cyanoprop-2-enamide]",113.527
4,"O=C(CCl)NCC(=O)Nc1nccs1 [5-G22, 2-chloro-N-{[(1,3-thiazol-2-yl)carbamoyl]methyl}acetamide]",86.3388
5,"Cc1cc(C(=O)CCl)c(C)n1-c1ccc(Cl)c(C(F)(F)F)c1 [10-L18, 2-chloro-1-{1-[4-chloro-3-(trifluoromethyl)phenyl]-2,5-dimethyl-1H-pyrrol-3-yl}ethan-1-one]",0.3125
6,"CCCCNC(=O)C(C#N)=Cc1cccc(Cl)c1Cl [9-H11, N-butyl-2-cyano-3-(2,3-dichlorophenyl)prop-2-enamide]",71.0112
7,"O=C1C=CC(=O)N1c1ccc2ccccc2c1 [10-D07, 1-(naphthalen-2-yl)-2,5-dihydro-1H-pyrrole-2,5-dione]",3.125
8,"O=C1C=CC(=O)N1c1ccccc1Sc1ccc(Cl)cc1 [10-A03, 1-{2-[(4-chlorophenyl)sulfanyl]phenyl}-2,5-dihydro-1H-pyrrole-2,5-dione]",10.9375
9,"CN(C(=O)CCl)C(c1ccc(Cl)cc1)C(F)(F)F (stereo not shown) [7-J16, 2-chloro-N-[1-(4-chlorophenyl)-2,2,2-trifluoroethyl]-N-methylacetamide]",101.413
10,"Cc1cccc(N(Cc2ccccc2)C(=O)CCl)c1 [6-O07, N-benzyl-2-chloro-N-(3-methylphenyl)acetamide]",98
11,"O=C(CCl)c1c[nH]c2ccc(F)cc12 [10-O11, 2-chloro-1-(5-fluoro-1H-indol-3-yl)ethan-1-one]",120.625
12,"COc1ccc(C2=NN(C(=O)CCl)C(c3cccc(C)c3)C2)cc1 (stereo not shown) [4-G20, 2-chloro-1-[3-(4-methoxyphenyl)-5-(3-methylphenyl)-4,5-dihydro-1H-pyrazol-1-yl]ethan-1-one]",10.2906
13,"N#CC(=Cc1c(F)c(F)c(F)c(F)c1F)C(=O)NC1CCCCC1 [8-O15, 2-cyano-N-cyclohexyl-3-(2,3,4,5,6-pentafluorophenyl)prop-2-enamide]",32.5311
14,"CCCc1ccc(-c2csc(NC(=O)CCl)n2)cc1 [4-C09, 2-chloro-N-[4-(4-propylphenyl)-1,3-thiazol-2-yl]acetamide]",5.717
15,"Cc1ccc(C=C(C#N)C(=O)Nc2ccccc2Cl)s1 [9-C22, N-(2-chlorophenyl)-2-cyano-3-(5-methylthiophen-2-yl)prop-2-enamide]",83.2959
16,"COc1ccc(-c2csc(NC(=O)CCl)n2)c(OC)c1 [4-F12, 2-chloro-N-[4-(2,4-dimethoxyphenyl)-1,3-thiazol-2-yl]acetamide]",83.4683
17,"CC(Cl)C(=O)NCCc1nnc2n1CCCCC2 (stereo not shown) [7-D09, 2-chloro-N-(2-{5H,6H,7H,8H,9H-[1,2,4]triazolo[4,3-a]azepin-3-yl}ethyl)propanamide]",92.3077
18,"c1ccc(CSSCc2ccccc2)cc1 [10-O21, [(benzyldisulfanyl)methyl]benzene]",113.125
19,"CCN(Cc1ccccc1)C(=O)CCl [6-O21, N-benzyl-2-chloro-N-ethylacetamide]",79.9024
20,"C=CC(=O)Nc1cc(-c2ccco2)nn1C(C)(C)C [1-K19, N-[1-tert-butyl-3-(furan-2-yl)-1H-pyrazol-5-yl]prop-2-enamide]",129.407
21,"Cc1cc(C(=O)CCl)c(C)n1-c1cc(Cl)cc(Cl)c1 [10-I04, 2-chloro-1-[1-(3,5-dichlorophenyl)-2,5-dimethyl-1H-pyrrol-3-yl]ethan-1-one]",0
22,"CC(=O)N1c2ccc(C(=O)CCl)cc2CC1C (stereo not shown) [10-I20, 1-(1-acetyl-2-methyl-2,3-dihydro-1H-indol-5-yl)-2-chloroethan-1-one]",66.25
23,"O=C1C=CC(=O)N1c1ccc(SC(F)F)cc1 [10-A18, 1-{4-[(difluoromethyl)sulfanyl]phenyl}-2,5-dihydro-1H-pyrrole-2,5-dione]",29.6875

row,Compound,% of control remaining [%]
1,"C=CC(=O)NCc1ccc(C(=O)N2CCC[C@@H]2C(N)=O)cc1 [3-L22, (2R)-1-{4-[(prop-2-enamido)methyl]benzoyl}pyrrolidine-2-carboxamide]",98.2151
2,"O=C(CCl)NCC1CCCN(C(=O)C(F)(F)F)C1 (stereo not drawn) [7-N18, 2-chloro-N-{[1-(2,2,2-trifluoroacetyl)piperidin-3-yl]methyl}acetamide]",107.378
3,"COc1cc(C=C(C#N)C(=O)NC2CCCCC2)cc(Cl)c1O [8-H21, 3-(3-chloro-4-hydroxy-5-methoxyphenyl)-2-cyano-N-cyclohexylprop-2-enamide]",104.564
4,"O=C(CCl)Nc1cc(-n2cnnn2)ccc1Cl [6-A05, 2-chloro-N-[2-chloro-5-(1H-1,2,3,4-tetrazol-1-yl)phenyl]acetamide]",78.1951
5,"Cc1cc(C(=O)CCl)c(C)n1-c1cccc(Cl)c1 [10-N18, 2-chloro-1-[1-(3-chlorophenyl)-2,5-dimethyl-1H-pyrrol-3-yl]ethan-1-one]",100.313
6,"N#CC(=Cc1cccs1)C(=O)Nc1ccc(C(=O)O)cc1 [8-A04, 4-[2-cyano-3-(thiophen-2-yl)prop-2-enamido]benzoic acid]",109.212
7,"O=C(CCl)N1N=C(c2ccco2)CC1c1cccc(Cl)c1 (stereo not shown) [5-M17, 2-chloro-1-[5-(3-chlorophenyl)-3-(furan-2-yl)-4,5-dihydro-1H-pyrazol-1-yl]ethan-1-one]",81.9672
8,"CCN(CC)C(=O)c1cccc(NC(=O)CCl)c1 [5-I03, 3-(2-chloroacetamido)-N,N-diethylbenzamide]",102.732
9,"C=CC(=O)N(CC)CC(=O)N1CCCC(F)(F)C1 [2-G14, N-[2-(3,3-difluoropiperidin-1-yl)-2-oxoethyl]-N-ethylprop-2-enamide]",112.446
10,"CC(Cl)C(=O)N1CCn2c(nn(CC(=O)N(C)C)c2=O)C1 (stereo not shown) [7-K17, 2-[7-(2-chloropropanoyl)-3-oxo-2H,3H,5H,6H,7H,8H-[1,2,4]triazolo[4,3-a]pyrazin-2-yl]-N,N-dimethylacetamide]",89.4819
11,"CCC(c1cc(Cl)cc(Cl)c1)N(C)C(=O)CCl (stereo not shown) [7-L10, 2-chloro-N-[1-(3,5-dichlorophenyl)propyl]-N-methylacetamide]",75.0392
12,"O=C(CCl)c1ccc(Oc2ccccc2)cc1 [10-G20, 2-chloro-1-(4-phenoxyphenyl)ethan-1-one]",-0.625
13,"CC(=O)NCc1ccc(C2CCCN2C(=O)CCl)o1 (stereo not shown) [5-P13, N-({5-[1-(2-chloroacetyl)pyrrolidin-2-yl]furan-2-yl}methyl)acetamide]",100.182
14,"Cc1cc(CN(C(=O)CCl)c2csnc2C)cs1 [5-C12, 2-chloro-N-(3-methyl-1,2-thiazol-4-yl)-N-[(5-methylthiophen-3-yl)methyl]acetamide]",105.282
15,"COc1ccc(CNC(=O)CCl)cc1OC [5-O11, 2-chloro-N-[(3,4-dimethoxyphenyl)methyl]acetamide]",81.6029
16,"C=CC(=O)N(C)Cc1cn(C)nc1C(C)C [3-F15, N-methyl-N-{[1-methyl-3-(propan-2-yl)-1H-pyrazol-4-yl]methyl}prop-2-enamide]",119.808
17,"O=C(CCl)Nc1nc(-c2ccccc2)cs1 [4-L04, 2-chloro-N-(4-phenyl-1,3-thiazol-2-yl)acetamide]",143.306
18,"O=C(CCl)c1ccc(F)c(F)c1 [10-L13, 2-chloro-1-(3,4-difluorophenyl)ethan-1-one]",110.313
19,"CN(CC(=O)Nc1ccccc1Cl)C(=O)CCl [4-D05, 2-chloro-N-{[(2-chlorophenyl)carbamoyl]methyl}-N-methylacetamide]",122.344
20,"O=C1C=CC(=O)N1CCc1ccc(F)cc1 [10-C21, 1-[2-(4-fluorophenyl)ethyl]-2,5-dihydro-1H-pyrrole-2,5-dione]",70.9375
21,"Cc1cc(C(=O)CCl)c(C)n1-c1ccon1 [10-F06, 2-chloro-1-[2,5-dimethyl-1-(1,2-oxazol-3-yl)-1H-pyrrol-3-yl]ethan-1-one]",106.875
22,"C/C(O)=C(\C#N)C(=O)Nc1ccc(-c2ccccc2Cl)cc1 [9-P22, (2Z)-N-{2'-chloro-[1,1'-biphenyl]-4-yl}-2-cyano-3-hydroxybut-2-enamide]",50.9363
23,"NC(=O)c1ccc(NC(=O)CCl)cc1 [4-P04, 4-(2-chloroacetamido)benzamide]",95.2835

# — PMC11995724, “Antibiotic target discovery by integrated phenotypic and activity-based profiling of electrophilic fragments” (Cell chemical biology, 2025)
